A selection: hits, their analogues and other compounds. The true share with any hit is near 27%.
CYP2C9 activ = CYP2C9 (human) activation | activation factor at 5 µM | recombinant CYP2C9, luciferin-H conversion, luminescence; stronger effect = higher value; factor 1 = untreated enzyme, 0 = blocked | AID 1024 | 1.4% of 96,000 active | P11712;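 active = activation factor of 2 or more for CYP2C9 at a 5 µM dose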;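 note: 0 = sulfaphenazole-blocked wells and 1 = vehicle-only wells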
CYP2C9 inh = human CYP2C9 inhibition. AID 777. P11712. inhibition, % at 5 µM. 20% of 96,000 active. CYP2C9 Supersomes, luciferin-H conversion, luminescence;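 active = blocking of liver enzyme CYP2C9 beyond about 50% at 5 µM, limit read from the data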
CYP2C19 activ = increases human CYP2C19 enzyme activity; P33261; recombinant CYP2C19, luciferin-H EGE luminescence; stronger effect = higher value; 0 = fully inhibited enzyme, 1 = untreated enzyme; activation factor at 5 µM; 96,000 tested, under 10 active; AID 1025;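 active = activation factor of at least 2 at 5 µM in the primary screen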;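 note: 0 = wells with 2.5 mM tranylcypromine and 1 = vehicle-only wells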
CYP2C19 inh = blocks human cytochrome P450 2C19; P33261; CYP2C19 Supersomes, luciferin-H EGE luminescence, 30 min; inhibition, % at 5 µM; 21% of 96,000 active;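 active = CYP2C19 inhibition above a set limit at 5 µM in the primary screen, cut at about 50% in these data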;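 note: plate controls were negative control wells for no effect and 2.5 mM tranylcypromine positive control for full effect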
EphB4 ephrin blk = EphB4-ephrin-B2 interaction antagonism; P54760; EphB4 LBD / TNYL-RAW-Alexa532 peptide, fluorescence polarization; inhibition, % at 7 µM; 0.15% of 97,000 active;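 active = inhibition above the screen-wide mean inhibition plus 3 SD, cut at about 15% in these data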;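 note: 0% = DMSO wells and 100% = excess unlabeled TNYL-RAW peptide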
Target sequence (P54760 whole entry, looked up, the tested form may be a part): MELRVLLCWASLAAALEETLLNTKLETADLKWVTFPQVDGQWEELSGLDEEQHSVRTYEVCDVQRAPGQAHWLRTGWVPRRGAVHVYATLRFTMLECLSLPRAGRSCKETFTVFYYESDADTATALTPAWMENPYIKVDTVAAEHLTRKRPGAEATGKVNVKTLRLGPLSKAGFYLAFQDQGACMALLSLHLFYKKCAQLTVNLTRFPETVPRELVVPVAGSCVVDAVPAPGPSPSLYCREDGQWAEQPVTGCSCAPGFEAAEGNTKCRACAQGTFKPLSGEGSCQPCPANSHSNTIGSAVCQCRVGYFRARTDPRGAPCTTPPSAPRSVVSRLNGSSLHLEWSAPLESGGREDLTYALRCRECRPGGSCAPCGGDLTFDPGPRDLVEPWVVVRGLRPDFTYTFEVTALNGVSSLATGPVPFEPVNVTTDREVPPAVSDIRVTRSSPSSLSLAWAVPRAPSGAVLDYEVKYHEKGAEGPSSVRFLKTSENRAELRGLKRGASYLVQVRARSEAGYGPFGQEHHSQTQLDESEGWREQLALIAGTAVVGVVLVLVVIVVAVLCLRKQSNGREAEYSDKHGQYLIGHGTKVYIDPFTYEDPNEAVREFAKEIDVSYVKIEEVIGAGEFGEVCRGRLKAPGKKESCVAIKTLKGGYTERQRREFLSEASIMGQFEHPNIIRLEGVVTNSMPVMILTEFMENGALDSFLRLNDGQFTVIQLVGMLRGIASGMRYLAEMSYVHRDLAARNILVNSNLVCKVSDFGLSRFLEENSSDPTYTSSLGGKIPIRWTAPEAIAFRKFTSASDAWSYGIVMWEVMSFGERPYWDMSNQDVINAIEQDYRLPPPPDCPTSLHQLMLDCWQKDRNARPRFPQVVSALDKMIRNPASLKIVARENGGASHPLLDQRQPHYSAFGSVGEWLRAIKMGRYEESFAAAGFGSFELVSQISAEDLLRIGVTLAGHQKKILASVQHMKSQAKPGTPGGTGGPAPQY
Active calls of the source: *; · = no result shown.

SMILES	CYP2C9 activ	CYP2C9 inh	CYP2C19 activ	CYP2C19 inh	EphB4 ephrin blk
Cc1c(C(=O)O)cnc2cc(-c3ccc(Cl)cc3)nn12	0.7	30	0.8	17	·
CCOC(=O)c1c(-c2ccc(C)o2)csc1NC(=O)CSc1nnc(C)s1	0	96*	0.1	88*	-1
O=C(Cn1nnc(-c2ccccc2-n2cnnn2)n1)c1ccccc1	1.8	-85	0.6	43	-16
Cc1onc(-c2c(F)cccc2Cl)c1C(=O)Nc1nc2ccccc2[nH]1	0.1	93*	0.4	57*	0
Cc1ccc2c(c1)N(CC(=O)NCCc1c[nH]c3ccccc13)C(=O)CO2	0.7	27	0.1	93*	-2
O=C(CSCc1ccc(F)cc1)N1CCOCC1	0.8	16	0.4	56*	-7
Cc1onc(-c2ccccc2)c1C(=O)Nc1nc2c(s1)C(=O)CC(C)(C)C2	0.5	54*	0.9	5	2
COCCSc1nc2sc3c(c2c(=O)n1-c1ccccc1)CCN(C)C3	0.7	33	0	98*	3
NC(=O)c1ccccc1N/C=C/C(=O)c1ccc(Cl)cc1	1.2	-18	0.8	18	-4
OCC12COC(c3ccccc3)N1C(c1ccccc1)OC2 (stereo not drawn)	0.5	47	0.3	69*	5
COc1cc(C)c(Cl)cc1S(=O)(=O)NCC1CCCO1 (stereo not drawn)	1.5	-46	0.1	94*	5
CCOC(=O)c1c(NC(=O)c2cccnc2)sc(C)c1C	0.8	20	0.9	12	2
COc1ccc(NC(C)=O)cc1NC(=O)CN1CCN(CC(=O)Nc2ccc(Cl)cc2)CC1	0.8	25	0.3	67*	10
CC(=O)c1cc2c(cc1NS(=O)(=O)c1ccccc1)OCO2	2.8*	-177	0.1	88*	-5
O=C(NCc1cccnc1)/C(=C/c1ccc(-c2ccc(Cl)cc2)o1)S(=O)(=O)c1ccccc1	0.5	49	0.3	67*	-5
Cc1cc(C(=O)CSc2nnc(N)s2)c(C)n1CCc1ccc(F)cc1	0.1	88*	0	96*	7
O=C(CCc1nc2ccccc2c(=O)[nH]1)NC1CCN(Cc2ccccc2)CC1	0.8	23	0.9	10	·
Cc1cc(C)n2c(SCc3ccc(C#N)cc3)nnc2n1	1	-2	0.5	45	-1
Cc1ccc(-c2cnc(SCC(=O)N3CCCc4ccccc43)n2C)cc1	0.8	23	0.7	33	-6
CCC(C)NC(=O)CSc1nc2ccc(N3CCOCC3)cc2c(=O)n1CCc1ccccc1 (stereo not drawn)	0.9	5	1	1	·
C=CCN1C(=O)/C(=C2/Sc3ccccc3N2C)SC1=Nc1ccccc1C	0.4	56*	0.6	39	0
BrC(/C=N/Nc1nc(N2CCOCC2)nc(N2CCOCC2)n1)=C/c1ccccc1	0.8	25	0.7	29	6
CCOC(=O)N1CCN(C(=O)c2cc(C)no2)CC1	1.1	-6	0.3	71*	·
c1ccc(OCCOc2ccccc2-c2nnco2)cc1	0.2	75*	0.1	91*	-1
CCOC(=O)c1[nH]c(C)c(C(=O)O)c1C	1.2	-17	1.1	-10	5
SMILES	CYP2C9 activ	CYP2C9 inh	CYP2C19 activ	CYP2C19 inh	EphB4 ephrin blk
CCOC(=O)c1c(C)oc2ccc(OCC(N)=O)cc12	0.6	43	0.7	28	-9
Oc1ccccc1-c1nnc(COc2ccc(Cl)cc2Cl)o1	1	-1	1	-3	7
Cc1sc2ncnc(N3CCC(C)CC3)c2c1C	·	·	·	·	4
COc1ccc(-c2cn[nH]c2N)cc1	0.9	9	0.8	16	-2
COc1ccc(-c2ccnc(SCC(=O)Nc3ccccn3)n2)cc1	·	·	·	·	-1
C=CCNc1nc(N)c(C(=O)c2ccc3c(c2)OCO3)s1	1.3	-32	0.1	90*	-8
CCCc1[nH]nc2c1C(c1cc(OC)ccc1F)C(C#N)=C(N)O2 (stereo not drawn)	0.1	88*	0.2	81*	-7
Cc1ccc(C)c(OCC(=O)Nc2nonc2NC(=O)COc2cc(C)ccc2C)c1	0.2	77*	0.8	15	0
COc1cc(NC(=S)Nc2ccc(S(=O)(=O)N3CCOCC3)cc2)cc(OC)c1OC	0.8	16	1	1	-3
CCOC(=O)c1cnc2ccc(Br)cc2c1NCC(C)O (stereo not drawn)	0.8	16	0.9	11	·

Screens (PubChem BioAssay)
